Among all 310,000 compounds or so, about 14,000 (4.5%) showed an effect of 50% or more. The effect is printed as a negative number. The list comes from a sample in which strong results are over-represented; it also holds similar structures and randomly drawn compounds.
Each molecule was assayed against human ether-à-go-go-related gene (hERG) potassium channel (human, UniProt Q12809) (assay: primary screen, population patch clamp on CHO cells stably expressing hERG; higher = less effect of the substance).
Sequence of human ether-à-go-go-related gene (hERG) potassium channel (Q12809 whole entry, looked up): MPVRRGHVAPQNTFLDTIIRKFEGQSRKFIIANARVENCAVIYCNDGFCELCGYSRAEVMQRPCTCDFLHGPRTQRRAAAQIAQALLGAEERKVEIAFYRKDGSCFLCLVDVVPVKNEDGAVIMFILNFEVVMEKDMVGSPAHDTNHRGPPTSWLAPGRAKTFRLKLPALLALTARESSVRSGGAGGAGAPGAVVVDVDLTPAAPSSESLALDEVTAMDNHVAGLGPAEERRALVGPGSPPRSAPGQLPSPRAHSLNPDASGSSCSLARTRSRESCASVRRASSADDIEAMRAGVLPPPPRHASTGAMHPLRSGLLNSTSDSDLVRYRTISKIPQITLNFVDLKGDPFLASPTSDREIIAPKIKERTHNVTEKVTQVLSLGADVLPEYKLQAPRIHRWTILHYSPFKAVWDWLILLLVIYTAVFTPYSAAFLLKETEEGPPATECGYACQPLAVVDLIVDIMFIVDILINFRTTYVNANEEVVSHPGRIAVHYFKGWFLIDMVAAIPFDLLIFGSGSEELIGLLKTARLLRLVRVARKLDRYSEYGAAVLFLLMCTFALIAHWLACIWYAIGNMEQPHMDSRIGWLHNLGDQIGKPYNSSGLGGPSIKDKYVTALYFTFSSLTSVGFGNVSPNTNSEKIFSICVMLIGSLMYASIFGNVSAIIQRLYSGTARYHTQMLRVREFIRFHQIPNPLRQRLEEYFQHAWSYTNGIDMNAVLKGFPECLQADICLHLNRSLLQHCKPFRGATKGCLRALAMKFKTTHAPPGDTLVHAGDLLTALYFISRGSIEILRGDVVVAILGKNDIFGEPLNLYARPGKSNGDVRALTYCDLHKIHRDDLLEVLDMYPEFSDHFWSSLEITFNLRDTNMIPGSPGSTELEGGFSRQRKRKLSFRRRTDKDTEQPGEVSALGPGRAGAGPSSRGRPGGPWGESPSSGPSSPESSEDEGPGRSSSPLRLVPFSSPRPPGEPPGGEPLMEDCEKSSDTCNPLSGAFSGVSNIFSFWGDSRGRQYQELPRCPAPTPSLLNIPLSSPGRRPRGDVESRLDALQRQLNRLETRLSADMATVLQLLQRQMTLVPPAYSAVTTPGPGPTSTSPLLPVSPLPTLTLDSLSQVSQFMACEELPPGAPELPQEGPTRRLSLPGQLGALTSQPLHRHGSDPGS
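Also: peak tail current of the secondary pulse compared with the same well before compound.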

With `COc1ccc(C(=O)N2CCCC(c3nc(-c4ccc(C)o4)no3)C2)cc1OC` (stereo not shown) as the molecule, how does the “hERG current change (%, negative = inhibition) at 10uM” value read?
Its value is -8.29%.

With `COc1ccc2cc(C(C)C(=O)N3CCC(C)CC3)ccc2c1` (stereo not shown) as the molecule, how does the “hERG current change (%, negative = inhibition) at 10uM” value read?
Its value is -71.9%.

For `CCC(=O)c1ccccc1OCCN1CCN(CC)CC1.O=C(O)C(=O)O`, which “hERG current change (%, negative = inhibition) at 10uM” value is on record?
The value was -13.7%.

With `O=C(NCc1cccc(Cl)c1)c1ccc(CS(=O)Cc2ccccc2Cl)o1` (stereo not shown) as the molecule, how does the “hERG current change (%, negative = inhibition) at 10uM” value read?
The value was -3.52%.

Which “hERG current change (%, negative = inhibition) at 10uM” value does the source give for `CC(C)N(CC#CC(O)(c1ccccc1)c1ccccc1)CCO` here?
Its value is -28.1%.

`CCOC(=O)CSCC(=O)Nc1cc(C)ccc1C` was tested. Which “hERG current change (%, negative = inhibition) at 10uM” value did it give?
The value was 0.851%.

With `CN(C)CCCN(Cc1cc2cc3c(cc2[nH]c1=O)OCO3)C(=S)Nc1cccc(Cl)c1` as the molecule, how does the “hERG current change (%, negative = inhibition) at 10uM” value read?
Its value is -45.7%.

With `CCOc1ccc(NC(C(=O)Nc2cccc(C(C)=O)c2)c2ccccc2)cc1` (stereo not shown) as the molecule, how does the “hERG current change (%, negative = inhibition) at 10uM” value read?
Its value is -49.7%.

How did the “hERG current change (%, negative = inhibition) at 10uM” value turn out when `Cn1c(CCN2CCN(c3ccccn3)CC2)nc2cc(NC(=O)COc3ccccc3)ccc21` was run?
The value was -72.5%.

`Cc1ccc(S(=O)(=O)Nc2cc(C(=O)N3CCOCC3)ccc2N2CCCCC2)cc1` was tested. Which “hERG current change (%, negative = inhibition) at 10uM” value did it give?
The value was -20.5%.

`Cc1c(Br)c([N+](=O)[O-])nn1CC(=O)NCc1ccccc1` was tested. Which “hERG current change (%, negative = inhibition) at 10uM” value did it give?
The value was -2.99%.

How did the “hERG current change (%, negative = inhibition) at 10uM” value turn out when `CCCOc1ccc(CCc2n[nH]c(=S)n2Cc2ccccc2)cc1` was run?
The value was -7.26%.

Which “hERG current change (%, negative = inhibition) at 10uM” value does the source give for `CC(=O)OCc1c(C(F)(F)F)nn(C)c1SCc1ccc(Cl)cc1` here?
Its value is 8.19%.

How did the “hERG current change (%, negative = inhibition) at 10uM” value turn out when `CC(C(=O)N(C)CC(=O)Nc1ccccc1C(F)(F)F)N1C(=O)c2ccccc2C1=O` (stereo not shown) was run?
The value was -10.7%.

With `CCO[C@@H]1OC(C(N)=O)=C[C@H](c2cn(C(C)=O)c3ccccc23)[C@H]1CCCO` as the molecule, how does the “hERG current change (%, negative = inhibition) at 10uM” value read?
Its value is 6.45%.

For `Cc1cc2nc(-c3ccco3)cc(C(F)(F)F)n2n1`, which “hERG current change (%, negative = inhibition) at 10uM” value is on record?
The value was -5.82%.

With `Cc1c(NC(=S)N/N=C/C=C/c2ccccc2)c(=O)n(-c2ccccc2)n1C` as the molecule, how does the “hERG current change (%, negative = inhibition) at 10uM” value read?
Its value is 11.2%.

For `Cc1onc(-c2ccccc2Cl)c1C(=O)Nc1ccc(S(=O)(=O)NCC2CCCO2)cc1` (stereo not shown), which “hERG current change (%, negative = inhibition) at 10uM” value is on record?
Its value is -10.5%.

`Cn1c(N)c(C(=O)COC(=O)COc2ccccc2C#N)c(=O)n(C)c1=O` was tested. Which “hERG current change (%, negative = inhibition) at 10uM” value did it give?
Its value is -23.2%.

Which “hERG current change (%, negative = inhibition) at 10uM” value does the source give for `CC(C(=O)NCC(=O)Nc1ccc(F)c(F)c1F)N1CCN(c2ccc(O)cc2)CC1` (stereo not shown) here?
The value was -6.1%.

For `O=C(c1ccc(Cl)c([N+](=O)[O-])c1)N1CCN(C(=O)c2ccco2)CC1`, which “hERG current change (%, negative = inhibition) at 10uM” value is on record?
Its value is -41.6%.

Which “hERG current change (%, negative = inhibition) at 10uM” value does the source give for `CCn1ccnc1CN(C)Cc1cn(-c2ccc(C)cc2)nc1-c1cccc(C)c1` here?
Its value is -28.1%.

Which “hERG current change (%, negative = inhibition) at 10uM” value does the source give for `Cc1cc(C)cc(NC(=O)c2cc(C)nn2C)c1` here?
The value was 0.0741%.

How did the “hERG current change (%, negative = inhibition) at 10uM” value turn out when `CCn1c(NC(=O)c2ccc(F)cc2)c2ccccc2nc1=O` was run?
The value was -11.7%.

Which “hERG current change (%, negative = inhibition) at 10uM” value does the source give for `CC1CC(C)CN(C(=O)c2ccccc2Nc2ccc(SC(F)F)cc2)C1` (stereo not shown) here?
The value was 0.904%.

`COc1ccc(CNc2ncc(-c3ccc(F)cc3)n2C)c2ccccc12.O=C(O)C(=O)O` was tested. Which “hERG current change (%, negative = inhibition) at 10uM” value did it give?
The value was -35.1%.

For `O=C(Cn1cc([N+](=O)[O-])cn1)Nc1ccccn1`, which “hERG current change (%, negative = inhibition) at 10uM” value is on record?
The value was 16.1%.

Which “hERG current change (%, negative = inhibition) at 10uM” value does the source give for `C/C=C/Cn1c(N2CCCCCC2)nc2c1c(=O)[nH]c(=O)n2C` here?
The value was -5.14%.

With `O=C(/C=C/c1ccc2c(c1)OCO2)Nc1cc(S(=O)(=O)N2CCOCC2)ccc1N1CCOCC1` as the molecule, how does the “hERG current change (%, negative = inhibition) at 10uM” value read?
The value was -55.9%.

With `COc1ccc(NC(=O)Nc2ccccc2SC)cc1OC` as the molecule, how does the “hERG current change (%, negative = inhibition) at 10uM” value read?
Its value is 6.08%.

How did the “hERG current change (%, negative = inhibition) at 10uM” value turn out when `CC(C)Oc1ccc(CN2CCC(n3nccc3NC(=O)C3CC3)CC2)cc1` was run?
The value was -79.4%.

With `Cc1[nH]n(-c2ccccc2)c(=O)c1C=Nc1cnc2ccccc2c1` as the molecule, how does the “hERG current change (%, negative = inhibition) at 10uM” value read?
Its value is -8.67%.

For `O=C(CCCn1c(=O)[nH]c2cc(Cl)ccc2c1=O)NCCCN1CCN(c2ccc(F)cc2)CC1`, which “hERG current change (%, negative = inhibition) at 10uM” value is on record?
The value was -64.9%.

`Cc1ccc(N(C)S(=O)(=O)c2ccc(-c3ccc(=O)[nH]n3)s2)cc1C` was tested. Which “hERG current change (%, negative = inhibition) at 10uM” value did it give?
Its value is 13.7%.

With `CC(=O)N1N=C(c2cccs2)CC1c1ccc(C)o1` (stereo not shown) as the molecule, how does the “hERG current change (%, negative = inhibition) at 10uM” value read?
Its value is 7.07%.

Which “hERG current change (%, negative = inhibition) at 10uM” value does the source give for `CCOc1ccc(CCNC(=O)C2CCN(c3nn4c(=O)cc(C)nc4s3)CC2)cc1OCC` here?
The value was -8.23%.

For `COc1ccccc1NCC(=O)n1nc(C)cc1C`, which “hERG current change (%, negative = inhibition) at 10uM” value is on record?
Its value is 29.8%.

With `O=C(C1CCN(c2nc3ccc(Br)cc3s2)CC1)N1CCC2(CC1)OCCO2` as the molecule, how does the “hERG current change (%, negative = inhibition) at 10uM” value read?
The value was -62.3%.

With `CCNc1c2c(nc3ccccc13)CC(C)(C)CC2=O.O=C(O)C(=O)O` as the molecule, how does the “hERG current change (%, negative = inhibition) at 10uM” value read?
The value was -69.9%.

For `Cc1ccc(S(=O)(=O)N2CCN(C(=O)CN3C(=O)c4ccccc4C3=O)CC2)c(C)c1`, which “hERG current change (%, negative = inhibition) at 10uM” value is on record?
The value was 9.02%.

With `CN(C)c1nc2ccccc2c(N)c1-c1ccccc1.O=C(O)C(=O)O` as the molecule, how does the “hERG current change (%, negative = inhibition) at 10uM” value read?
Its value is -65.9%.

With `CCn1c(=O)c(C(=O)NCCCc2ccccc2)c(O)c2ccccc21` as the molecule, how does the “hERG current change (%, negative = inhibition) at 10uM” value read?
Its value is 8.18%.

Which “hERG current change (%, negative = inhibition) at 10uM” value does the source give for `CCc1ccc(CN2CCN(C(=O)c3ccco3)CC2)cc1.O=C(O)C(=O)O` here?
The value was -23.8%.

`CCO[C@@H]1OC(C(=O)Nc2ccccc2)=C[C@H](c2coc3ccccc3c2=O)[C@H]1CCCO` was tested. Which “hERG current change (%, negative = inhibition) at 10uM” value did it give?
The value was -50.9%.

With `CCSc1nnc2n1C(C)(C)Cc1ccccc1-2` as the molecule, how does the “hERG current change (%, negative = inhibition) at 10uM” value read?
The value was 0.0135%.

`CC(Sc1nnc(COc2ccc(Cl)cc2)n1Cc1ccco1)C(=O)N1CCNC1=O` (stereo not shown) was tested. Which “hERG current change (%, negative = inhibition) at 10uM” value did it give?
The value was -55.9%.

— article PMC4336329 (PLoS ONE, 2015)
